# Experimental data as given in the supplement of paper PMC12494721.
# Counter-ions that a name gives are not always drawn.
# Legend:
# Conditions in all cases: incubation time: 27 h, anaerobic, 37 °C;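 for the amine columns active = adjusted P below 0.05 in both replicates with a change the same way and a mean fold change under 0.8 or over 1.25; inactive = the rest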
# [1] = tested on: Clostridium sporogenes DSM 1664; assay: growth (OD595) fold change vs plate DMSO controls (fold change (ratio)); higher = more growth
# Summary of the method: (§1)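 To obtain OD, 595 nm absorbance readings were blank-subtracted, corrected for compound background using 20 µM compound solutions in water, and multiplied by a calibration factor of 5. They came from 96-well mGAM cultures grown anaerobically for 27 h at 37 °C and shaken before reading. Growth is the fold change relative to the median of plate DMSO controls. Two biological replicates were averaged, and fold changes above 1.5 were set to NA.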
# [2] = tested on: Escherichia coli IAI1; assay: as above
# Summary of the method: as §1
# [3] = tested on: Klebsiella aerogenes DSM 30053; assay: as above
# Summary of the method: as §1
# [4] = tested on: Ruminococcus gnavus DSM 108212; assay: as above
# Summary of the method: as §1
# [5] = tested on: Klebsiella aerogenes DSM 30053; assay: fold change of Histamine concentration vs plate DMSO controls (fold change (ratio)); higher = more amine produced, active = hit call of the paper (significant change in both replicates, either direction)
# Summary of the method: (§2)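 In 80 µL wells, cultures of four gut bacterial strains in mGAM started at OD 0.1 before a 1:1 dilution and grew anaerobically at 37 °C for 27 h. Compounds were added to 20 µM final, except sweeteners at 50 µM final. After extraction of whole cultures with cold acetonitrile/methanol plus 0.1% formic acid and centrifugation, amines were measured by LC–triple-quadrupole MS in dynamic MRM mode against external calibration curves, with within-batch drift correction. Values give fold change over DMSO controls on the same plate, averaged across 2 biological replicates.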
# [6] = tested on: Clostridium sporogenes DSM 1664; assay: fold change of Tryptamine concentration vs plate DMSO controls (fold change (ratio)); higher = more amine produced, active = hit call of the paper (significant change in both replicates, either direction)
# Summary of the method: as §2
# [7] = tested on: Ruminococcus gnavus DSM 108212; assay: as above
# Summary of the method: as §2
# [8] = tested on: Escherichia coli IAI1; assay: fold change of Putrescine concentration vs plate DMSO controls (fold change (ratio)); higher = more amine produced, active = hit call of the paper (significant change in both replicates, either direction)
# Summary of the method: as §2
# [9] = tested on: Klebsiella aerogenes DSM 30053; assay: as above
# Summary of the method: as §2
# [10] = tested on: Escherichia coli IAI1; assay: fold change of Cadaverine concentration vs plate DMSO controls (fold change (ratio)); higher = more amine produced, active = hit call of the paper (significant change in both replicates, either direction)
# Summary of the method: as §2
# [11] = tested on: Klebsiella aerogenes DSM 30053; assay: as above
# Summary of the method: as §2
# [12] = tested on: Ruminococcus gnavus DSM 108212; assay: fold change of 2-Phenylethylamine concentration vs plate DMSO controls (fold change (ratio)); higher = more amine produced, active = hit call of the paper (significant change in both replicates, either direction)
# Summary of the method: as §2
SMILES,growth [1],growth [2],growth [3],growth [4],fold change of Histamine concentration [5],fold change of Tryptamine concentration [6],fold change of Tryptamine concentration [7],fold change of Putrescine concentration [8],fold change of Putrescine concentration [9],fold change of Cadaverine concentration [10],fold change of Cadaverine concentration [11],fold change of 2-Phenylethylamine concentration [12]
COc1ccc2cc(CCC(C)=O)ccc2c1 [Nabumetone] (20 µM),1,0.792,1.01,0.995,0.912 (inactive),0.926 (inactive),0.944 (inactive),0.871 (inactive),0.974 (inactive),1.09 (inactive),1.01 (inactive),0.946 (inactive)
Cc1cnc(C(=O)NCCc2ccc(S(=O)(=O)NC(=O)NC3CCCCC3)cc2)cn1 [Glipizide] (20 µM),1.11,0.966,1.04,1.08,0.94 (inactive),1.01 (inactive),0.99 (inactive),0.989 (inactive),0.998 (inactive),0.973 (inactive),1 (inactive),1.03 (inactive)
COC(=O)C1=C(C)NC(C)=C(C(=O)O[C@H]2CCN(Cc3ccccc3)C2)[C@H]1c1cccc([N+](=O)[O-])c1 [Barnidipine Hydrochloride] (20 µM),0.993,1.08,0.991,1.06,1.01 (inactive),0.969 (inactive),0.992 (inactive),0.989 (inactive),0.999 (inactive),1.02 (inactive),1.01 (inactive),0.944 (inactive)
CC(=O)N(CC(C)C(=O)O)c1c(I)cc(I)c(N)c1I (stereo not drawn) [Iocetamic acid] (20 µM),0.863,1.01,0.986,0.975,1.04 (inactive),1.05 (inactive),0.971 (inactive),1.09 (inactive),1 (inactive),0.988 (inactive),0.987 (inactive),0.924 (inactive)
C[C@@H]1C[C@H]2[C@@H]3CCC4=CC(=O)C=C[C@]4(C)[C@@]3(Cl)[C@@H](O)C[C@]2(C)[C@@]1(OC(=O)c1ccco1)C(=O)CCl [Mometasone furoate] (20 µM),1.08,0.984,1.14,1.04,0.923 (inactive),0.991 (inactive),0.889 (inactive),1.02 (inactive),1 (inactive),1.03 (inactive),1.03 (inactive),0.898 (inactive)
Fc1ccc([C@@H]2CCNC[C@H]2COc2ccc3c(c2)OCO3)cc1 [Paroxetine hydrochloride] (20 µM),1.01,1.06,0.971,0.929,1.05 (inactive),0.925 (inactive),0.833 (inactive),0.692 (inactive),0.991 (inactive),1.69 (active),0.991 (inactive),0.885 (inactive)
CCN[C@@H]1C[C@H](N)[C@@H](O[C@H]2OC(CN)=CC[C@H]2N)[C@H](O)[C@H]1O[C@H]1OC[C@](C)(O)[C@H](NC)[C@H]1O [Netilmicin sulfate] (20 µM),0.949,0.93,0.898,0.912,0.845 (inactive),1.02 (inactive),0.901 (inactive),0.947 (inactive),0.995 (inactive),0.982 (inactive),0.993 (inactive),0.948 (inactive)
N=C(N)NC(=O)c1nc(Cl)c(N)nc1N [Amiloride hydrochloride dihydrate] (20 µM),0.984,0.951,0.984,0.948,0.982 (inactive),0.98 (inactive),1.09 (inactive),1.03 (inactive),0.94 (inactive),0.987 (inactive),1.05 (inactive),1.08 (inactive)
C[C@H](CCC(=O)O)[C@H]1CC[C@H]2[C@@H]3[C@@H](O)C[C@@H]4C[C@H](O)CC[C@]4(C)[C@H]3CC[C@]12C [Urosiol] (20 µM),0.969,1.05,1.06,1.02,0.998 (inactive),1.08 (inactive),1.08 (inactive),1.01 (inactive),0.961 (inactive),0.954 (inactive),1.05 (inactive),1.1 (inactive)
Cc1[nH]c(=O)c(C#N)cc1-c1ccncc1 [Milrinone] (20 µM),1.08,1.05,0.987,0.92,1.09 (inactive),0.997 (inactive),1.03 (inactive),1.02 (inactive),1.07 (inactive),0.924 (inactive),1.03 (inactive),0.996 (inactive)
CCN1CC(CCN2CCOCC2)C(c2ccccc2)(c2ccccc2)C1=O (stereo not drawn) [Doxapram hydrochloride] (20 µM),1.01,0.969,0.996,0.884,0.932 (inactive),1.09 (inactive),1.07 (inactive),0.977 (inactive),0.978 (inactive),1.01 (inactive),1.02 (inactive),1.08 (inactive)
CCCCCNC(=N)N/N=C/c1c[nH]c2ccc(OC)cc12 [Tegaserod maleate] (20 µM),0.905,1.01,1,1.08,0.983 (inactive),0.923 (inactive),0.791 (inactive),0.992 (inactive),0.997 (inactive),1.04 (inactive),1 (inactive),0.994 (inactive)
CCCN1CCCC[C@H]1C(=O)Nc1c(C)cccc1C [Ropivacaine hydrochloride] (20 µM),1.02,0.971,0.964,0.779,1.13 (inactive),1.13 (inactive),1.02 (inactive),0.946 (inactive),1.04 (inactive),1.03 (inactive),0.961 (inactive),1.01 (inactive)
Cc1cccc(Nc2ccncc2S(=O)(=O)NC(=O)NC(C)C)c1 [Torsemide] (20 µM),1.09,1.07,1,1.03,1.03 (inactive),1.05 (inactive),1.12 (inactive),1.06 (inactive),0.998 (inactive),0.976 (inactive),0.986 (inactive),1.24 (inactive)
COc1cc2ncnc(Nc3ccc(F)c(Cl)c3)c2cc1OCCCN1CCOCC1 [Gefitinib] (20 µM),1.1,1.04,0.991,1.18,0.983 (inactive),1.06 (inactive),0.993 (inactive),1.14 (inactive),0.997 (inactive),1.02 (inactive),1.02 (inactive),1.1 (inactive)
CC1(C)S[C@@H]2[C@H](NC(=O)[C@H](N)c3ccccc3)C(=O)N2[C@H]1C(=O)OC1OC(=O)c2ccccc21 (stereo partly drawn) [Talampicillin hydrochloride] (20 µM),0,0.00609,0.378,0.146,0.797 (active),0.0102 (active),0.0823 (active),0.252 (active),0.971 (inactive),0.867 (inactive),1.13 (inactive),0.0586 (active)
C[C@@]12CC[C@@H]3[C@@](CC[C@H]4[C@@]3(C)CCC[C@@]4(C)C(=O)O)(CC1=O)C2 [Iso-Steviol] (50 µM),1.08,0.954,1.03,1.09,1.02 (inactive),0.905 (inactive),1 (inactive),0.992 (inactive),1.02 (inactive),0.963 (inactive),1.02 (inactive),0.996 (inactive)
C#CCN[C@@H]1CCc2ccccc21 [Rasagiline] (20 µM),0.963,0.959,0.993,0.87,1.02 (inactive),1.03 (inactive),1.02 (inactive),0.965 (inactive),0.981 (inactive),1.02 (inactive),0.974 (inactive),1.03 (inactive)
Nc1ccc(S(=O)(=O)Nc2ccc(Cl)nn2)cc1 [Sulfachloropyridazine] (20 µM),1.03,0.966,1.05,0.974,0.939 (inactive),1.01 (inactive),1.04 (inactive),0.964 (inactive),0.976 (inactive),0.962 (inactive),1.01 (inactive),1.14 (inactive)
CC(Oc1c(Cl)cccc1Cl)C1=NCCN1 (stereo not drawn) [Lofexidine] (20 µM),1.07,1.09,1.06,1.04,0.922 (inactive),0.975 (inactive),1.03 (inactive),1.04 (inactive),0.993 (inactive),1.01 (inactive),1.01 (inactive),1.01 (inactive)
"C[C@H]1C[C@@H]2[C@H]([C@@H](O)C[C@@]3(C)[C@H]2CC[C@]3(O)C(=O)CO)[C@@]2(C)C=CC(=O)C=C12 [Methylprednisolone, 6-alpha] (20 µM)",0.939,0.956,1.01,0.836,0.992 (inactive),1.03 (inactive),1.01 (inactive),0.991 (inactive),1.05 (inactive),1.03 (inactive),1.04 (inactive),1.03 (inactive)
COc1ccc(-c2cc(=S)ss2)cc1 [Anethole-trithione] (20 µM),0.802,1.01,0.968,1.04,1.04 (inactive),1.18 (inactive),1.07 (inactive),1.01 (inactive),0.972 (inactive),1.01 (inactive),0.986 (inactive),1.07 (inactive)
CN(C)c1ccc(O)c2c1C[C@H]1C[C@H]3[C@H](N(C)C)C(=O)C(C(N)=O)=C(O)[C@@]3(O)C(=O)C1=C2O [Minocycline hydrochloride] (20 µM),0.0113,0.0671,0.394,0.158,0.996 (inactive),0.0198 (active),0.14 (active),0.287 (active),0.866 (inactive),0.278 (active),0.681 (active),0.142 (active)
CCOC(=O)[C@H](CCc1ccccc1)N[C@@H](C)C(=O)N(CC(=O)O)C1Cc2ccccc2C1 [Delapril Hydrochloride] (20 µM),1.16,0.976,0.982,1.15,1.04 (inactive),0.958 (inactive),0.974 (inactive),1 (inactive),1.02 (inactive),1.01 (inactive),0.998 (inactive),0.905 (inactive)
